Common to all, as to assay: NCI-60 one-dose screen, 48 h (100 = growth as untreated, 0 = no growth, -100 = all killed)
Holding throughout (conditions): 10 µM unless noted

Assay [1] concerns RPMI-8226 leukemia.
Assay [2] deals with OVCAR-8 ovarian.
Assay [3] deals with OVCAR-5 ovarian.
Assay [4] has as its system OVCAR-4 ovarian.
Assay [5] concerns SK-OV-3 ovarian.
In assay [6] the test system is IGROV1 ovarian.
Assay [7] deals with OVCAR-3 ovarian.
The test system of assay [8] is HS 578T breast.
For assay [9], the system named is NCI/ADR-RES ovarian.
Assay [10] has as its system T-47D breast.
For assay [11], the system named is BT-549 breast.
Assay [12] concerns MDA-MB-435 melanoma.
The subject of assay [13] is SW-620 colon.
For assay [14], the system named is MCF7 breast.
In assay [15] the test system is HCT-116 colon.
The test system of assay [16] is HCC-2998 colon.
The subject of assay [17] is KM12 colon.
Assay [18] has as its system SR leukemia.

This is part of a sample that, as a whole, favours compounds with a hit. Of some 83,000 tested, about 20% had one in any assay.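 Testing used 96-well plates and a 48-hour single-concentration exposure. Example: -40 means 40% of the starting cells died.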 Values without a mark were called inactive. Active and inactive are the calls of the source. Rule for the calls: active = growth percent below 10; inactive = the rest.

In the case of `COC(=O)C1=C(C(=O)ON)[C@@H]2C=C[C@@]1([C@@H](Cc1ccccc1)Nc1ccccc1)O2`, the growth in [1] is 21.7%; in assay [2], 92.8%; in assay [3], 89%; in [4], 79.9%; in [5] it was 107%; in assay [6] it was 85.6%. In addition, the growth in [7] was -79.1% (active); in assay [8] it was 109%; in [9] it was 89.8%; in assay [10], -35.9% (active); in assay [11], 118%; in [12], 101%. The growth in assay [13] is -71.2% (active); in assay [14], 90.8%; in assay [15] it was -77.7% (active); in [16], 93.6%; in [17] it was 96.5%.
As to `CCN(CC)CC[n+]1cc2cc(OC)c(OC)cc2c2ccc3cc4c(cc3c21)OCO4`, the growth is -32.7% (active) in [1]; -82.8% (active) in assay [2]; 6.85% (active) in assay [3]; 1.21% (active) in [4]; -10.7% (active) in assay [5]; -44.1% (active) in assay [6]. In addition, the growth in assay [7] was 13.4%; in [8], -4.12% (active); in [9], 70.5%; in [10], 16.2%; in assay [11], -4.72% (active); in assay [12], 24.6%. Also, the growth in [13] is 9.98% (active); in assay [14], 11.5%; in assay [15] it was -83% (active); in assay [16] it was 18.7%; in assay [17] it was -82.2% (active).
On to `N=C1C(c2nc3ccccc3s2)=C(O)CN1c1cc(Cl)cc(Cl)c1`, for which the growth in [18] was 7.21% (active); in [2], 67.2%; in assay [3], 87%; in [4], 131%; in [5] it was 99.4%; in assay [6], 52.5%. Moreover, the growth in assay [7] was 87.2%; in assay [8] it was 52.7%; in assay [9], 78.9%; in [10], 97%; in [12], 41.6%; in assay [13] it was 54.8%. Besides, the growth is 148% in assay [14], 46.5% in assay [15], 85.8% in assay [16] and 64.7% in [17].
As to `N#CC1C(C#N)C2c3ccccc3C=CN2C1C(=O)c1ccc(Br)cc1` (configuration not stated), the growth in assay [1] is 110%; in [2], 94.9%; in [3], 98%; in assay [4], 54.3%; in assay [5], 108%; in assay [6] it was 102%. The growth in assay [7] is 109%; in [8], 103%; in [9], 94.7%; in assay [10], 91.8%; in assay [11], 103%; in [12] it was 100%. In addition, the growth in [13] was 99.2%; in [14], 92.5%; in assay [15], 87.7%; in [16] it was 112%; in assay [17], 99.2%.
`c1ccc(-c2cn3c(ccc4ccccc43)n2)cc1`: the growth is 62.5% in assay [1]; 71.4% in assay [2]; 77.2% in assay [3]; 91.5% in [4]; 77.1% in [5]; 49.3% in [6]. The growth in assay [7] was 56.3%; in assay [8], 67.8%; in assay [9], 35.7%; in assay [10] it was 66.5%; in assay [11], 63.6%; in assay [12] it was -34.7% (active). In addition, the growth was 22.8% in assay [13]; 28.5% in assay [14]; 35% in assay [15]; 75.5% in [16]; 23.4% in assay [17].
On to `O=C(C1CCC1)N1N=C(c2ccc(-n3ccc(C(F)(F)F)n3)cc2)CC1c1ccc[nH]1` (configuration not stated), for which the growth was 63.2% in assay [1]; 95.4% in assay [2]; 94.8% in [3]; 112% in assay [4]; 133% in assay [5]; 99.6% in assay [6]. The growth in assay [7] is 107%; in assay [8], 101%; in assay [9], 95.5%; in assay [10], 78%; in assay [11], 119%; in assay [12], 99.7%. Further, the growth in assay [13] was 103%; in assay [14] it was 91.9%; in assay [15], 94.4%; in [16] it was 113%; in assay [17], 89.7%.
Take `CC[C@]12C=CCN3CC[C@@]4(c5cc(NC(=O)CCC(=O)O[C@H]6CC[C@H]7[C@@H]8CCC9=CC(=O)CC[C@@H]9[C@H]8CC[C@]67C)c(OC)cc5N(C)[C@H]4[C@@](O)(C(=O)OC)[C@@H]1OC(C)=O)[C@@H]32`: the growth in assay [1] was 54.6%; in assay [2], 75.6%; in assay [3] it was 96.1%; in assay [4], 67%; in assay [5], 104%; in assay [6], 61.6%. Further, the growth is 80.8% in assay [7]; 73.9% in [8]; 80.1% in assay [9]; 53% in [10]; 77.6% in [11]; 20.7% in [12]. Moreover, the growth in [13] was 86.9%; in [14] it was 80%; in assay [15] it was 62.5%; in assay [16], 91.9%; in assay [17] it was 73.1%.
For the molecule `O=C1/C=C/[C@@H](O)[C@@H]2C[C@@H](O)C[C@H]2/C=C/CCC[C@H](CCc2ccc3ncccc3c2)O1`, the growth was 17.7% in assay [1]; 18% in [2]; 27.5% in assay [3]; 14.3% in assay [4]; 17.5% in assay [5]; -4.38% (active) in assay [6]. In addition, the growth in assay [7] was -17.5% (active); in [8] it was 41%; in [9] it was 2.87% (active); in assay [10], 0.682% (active); in assay [11], 7.66% (active); in [12] it was 5.74% (active). The growth was -14.2% (active) in [13]; 2.74% (active) in [14]; -53.6% (active) in assay [15]; 12.9% in [16]; -40.3% (active) in assay [17].
Take `O=C1NN(C(=O)c2ccccc2)C(c2ccc(Cl)c(Cl)c2)=C/C1=C\c1ccc([N+](=O)[O-])cc1`: the growth in assay [1] is 59.2%; in assay [2], 89.3%; in [3], 113%; in assay [4], 75.2%; in assay [5] it was 96.7%; in assay [6] it was 84.3%. The growth in assay [7] is 86.6%; in assay [8] it was 78.3%; in [9], 92.6%; in assay [10], 76.7%; in [11] it was 52.4%; in assay [12], 86.5%. Besides, the growth was 42.9% in assay [13]; 83.6% in assay [14]; 90.7% in [15]; 44.6% in assay [16]; 51.7% in assay [17].
